Common to all, as to type: functional
In assay [1] the target is Solute carrier family 2, facilitated glucose transporter member 1 (Homo sapiens) (UniProt P11166). Nature of the assay: ST_JUDE_LEISH: Cytotoxicity at 2uM final concentration against transgenic Leishmania Mexicana promastigotes LmGLUT1 that are glucose transport deficient and complemented with the human glucose transporter GLUT1. Activity is measured by DNA content using SYBR green in vitro.

Assay [2] has as its target Hexose transporter 1 (Plasmodium falciparum) (UniProt O97467). Nature of the assay: ST_JUDE_LEISH: Cytotoxicity at 2uM final concentration against transgenic Leishmania Mexicana promastigotes LmPfHT that are glucose transport deficient and complemented with the Plasmodium falciparum hexose transporter. Activity is measured by DNA content using SYBR green in vitro.
Assay [3] concerns the target Glucose transporter (Leishmania mexicana) (UniProt O61059). As to the kind of experiment: ST_JUDE_LEISH: Cytotoxicity at 2uM final concentration against transgenic Leishmania Mexicana promastigotes LmGT2 that are glucose transport deficient and complemented with the L. Mexicana glucose transporter 2. Activity is measured by DNA content using SYBR green in vitro.

Chain of Solute carrier family 2, facilitated glucose transporter member 1 (Homo sapiens) (P11166 whole entry): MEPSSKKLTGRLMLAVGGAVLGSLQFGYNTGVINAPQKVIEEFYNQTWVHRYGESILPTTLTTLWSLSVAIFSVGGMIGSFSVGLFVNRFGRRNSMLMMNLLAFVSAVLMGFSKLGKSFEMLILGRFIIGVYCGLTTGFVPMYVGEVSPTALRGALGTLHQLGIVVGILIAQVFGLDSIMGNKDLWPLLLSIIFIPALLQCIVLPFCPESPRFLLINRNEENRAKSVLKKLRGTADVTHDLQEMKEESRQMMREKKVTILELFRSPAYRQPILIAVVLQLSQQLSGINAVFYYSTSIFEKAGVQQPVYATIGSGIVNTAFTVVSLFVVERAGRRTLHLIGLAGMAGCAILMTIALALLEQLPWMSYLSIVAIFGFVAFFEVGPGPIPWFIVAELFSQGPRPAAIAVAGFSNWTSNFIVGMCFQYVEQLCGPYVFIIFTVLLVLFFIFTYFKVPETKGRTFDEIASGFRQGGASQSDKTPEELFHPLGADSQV

As a reminder, the inhibition is the change of the read-out against control, counted positive when it falls. In the case of `NCCCNc1nccc(N2CCc3ncnc(Nc4ccc(OCc5cccc(F)c5)c(Cl)c4)c3C2)n1`, the inhibition was 2.13% in assay [1], 4.48% in assay [2] and 4.02% in assay [3].
On the same counts, the results for `CCCCCCNC(=O)C1Cc2c([nH]c3ccc(C)cc23)C2(CCN(Cc3ccccc3)CC2)N1` (centres undefined) are 0.98%, 0.07% and 1.33%.
On the same counts, the results for `O=C(Nc1ccc(N2CCCCC2)c(Cl)c1)c1ccco1` are 0.11%, 0.86% and -1.58%.
Take `CC(NC(=O)c1cc(-c2ccccc2)nc2c1cnn2C(C)C)C1CC1` (centres undefined): the inhibition amounted to 1.45% in assay [1], 0.66% in assay [2] and 0.29% in assay [3].
The like results for `O=C(CC1NC(=O)c2ccccc21)Nc1ccc(-c2ccc(-c3nc4cc(C(F)(F)F)ccc4[nH]3)cc2)cc1` (centres undefined) were, in that order, 4.68%, 3.05% and 5.45%.
The like results for `COc1ccccc1N1CCN(C(C(=O)NCc2ccc(C)cc2)c2ccc(C)cc2)CC1` (centres undefined) were, in that order, -0.68%, -0.64% and -2.75%.
Consider `COc1cc(Cc2cnc(N)nc2N)cc(OCCCCNS(=O)(=O)C(F)(F)F)c1OC`, for which the values for the inhibition in assay [1], in assay [2] and in assay [3] were 1.9%, 1.69% and 1.88%, respectively.
Turning to `Cc1ccc(Cn2c(N3CCC(C(=O)NCc4ccccn4)CC3)nc3ccccc32)cc1`, the inhibition in assay [1] was determined as 4.09%; in assay [2] it was 4.68%; in assay [3] it was 7.97%.
For `CN1CCC(NC(=O)c2cc(Oc3ccc4c(c3)CCN4C(=O)Nc3cccc(C(F)(F)F)c3)ccn2)CC1`, the inhibition came out at 3.67% in assay [1], 6.55% in assay [2] and 1.74% in assay [3].
The like results for `CC(C)C1C(O)=C(c2ccc3ccccc3c2)C(=O)N1Cc1cccc(F)c1` (centres undefined) were, in that order, 6.97%, 7.53% and 8.55%.
On the same counts, the results for `O=C(Nc1ccc(-c2nc3ccccc3[nH]2)cc1)c1ccc([N+](=O)[O-])s1` are 5.3%, 7.89% and 3.02%.
With `COc1ccc(CCCc2nc(N)nc(N)c2-c2ccc(Cl)cc2)cc1`, the inhibition in assay [1] is 6.21%; in assay [2], 6.84%; in assay [3], 3.75%.
Regarding `c1cc(-c2ccc(CNC3CC3)cc2)cc(-c2nc3ccccc3[nH]2)c1`, the inhibition was found to be 4.18% in assay [1], 1.98% in assay [2] and 0.68% in assay [3].
For the compound `O=C(/C=C/c1ccc([N+](=O)[O-])cc1)N1CCC(NS(=O)(=O)c2ccc(Br)cc2)CC1`, the figures for the inhibition in assay [1], in assay [2] and in assay [3] were -0.08%, 1.13% and 1.17%, respectively.
On the same counts, the results for `Cc1[nH]c(C)c(-c2ccc(-c3ccc(Cl)cc3)nc2)c(=O)c1Cl` are 0.56%, 1.71% and -0.19%.
As to `CCCC(CNCc1cccc(SC(F)(F)F)c1)CNc1cc(=O)c2ccccc2[nH]1` (centres undefined), the values for the inhibition in assay [1], in assay [2] and in assay [3] were -0.14%, 1.41% and 3.17%, respectively.
For `COc1cc(COc2c(C)nc(N)nc2N)cc(OC)c1OC`, the inhibition is 5.98% in assay [1], 4.54% in assay [2] and 4.97% in assay [3].
`Oc1ccc(CCCNc2nc(NCc3cccc4ccccc34)nc(NC3CCNCC3)n2)cc1`: the inhibition is -0.36% in assay [1], 3.07% in assay [2] and 2% in assay [3].
As to `COc1ccccc1NC(=O)Nc1cccc(-c2ccc(-c3nc4cccc(C)c4[nH]3)s2)c1`, the inhibition in assay [1] was 3.95%; in assay [2], 6.34%; in assay [3] it was 3.94%.
As to `CCCc1cc(N2CCC(N(CC)CC)C2)nc(Nc2ccc(OC)cc2)n1` (centres undefined), the inhibition in assay [1] was 3.16%; in assay [2], 3.72%; in assay [3], 1.91%.
The like results for `CC1SC(=S)NC1C(=O)O` (centres undefined) were, in that order, -1.93%, 0.57% and 0.24%.
The like results for `CCN(CCC1(c2ccc(Cl)c(Cl)c2)CN(C(=O)c2cc(OC)c(OC)c(OC)c2)CCO1)C1CC2c3ccccc3CC21` (centres undefined) were, in that order, -0.68%, 1.17% and -0.3%.
Take `C[C@H](N[C@H]1CCCc2c1[nH]c1ccc(Br)cc21)c1ccccc1`: the figures for the inhibition in assay [1], in assay [2] and in assay [3] were 2.46%, 0.78% and 0.74%, respectively.
On the same counts, the results for `CCN(CC)CCCC(C)Nc1ccnc2ccc(OC)cc12` (centres undefined) are 8.15%, 8.91% and 8.52%.
As for `Cc1cccc(CN2CCCC3(CCN(Cc4ccccc4O)C3)C2)c1` (centres undefined), the inhibition in assay [1] is 2.62%; in assay [2], 1.27%; in assay [3], -0.38%.
The like results for `COc1cc(Br)c(NC(=O)Nc2ccc(C(F)(F)F)c(O[C@@H]3CCN(C)C3)c2)cc1OC` were, in that order, 2.53%, 2.26% and 1.55%.
As for `Cc1cc(NC(=O)c2cccs2)ccc1OC1CCN(Cc2ccc(C#N)cc2)C1` (centres undefined), the results for the inhibition in assay [1], in assay [2] and in assay [3] were 2.86%, 4.23% and 3.26%, respectively.
In the case of `COc1ccc2[nH]c(C)cc(=NN=Cc3ccncc3)c2c1`, the inhibition in assay [1] was 3.45%; in assay [2], -0.44%; in assay [3] it was 4.43%.
On the same counts, the results for `Cc1cccc(C(=O)N2CCN(Cc3cccc(NC(=O)c4ccco4)c3)CC2)c1` are -1.31%, 1.48% and 1.47%.
On the same counts, the results for `CCN(CC)/C(=N\CCCCCC/N=C(\NC(=N)c1ccc(Cl)cc1)N(CC)CC)NC(=N)c1ccc(Cl)cc1` are 1.79%, 2.4% and 2.59%.
The like results for `O=C(Cn1c(CCc2cccc(F)c2F)cc(=O)c2ccccc21)N(Cc1ccc(-c2ccc(C(F)(F)F)cc2)cc1)C1CCN(CCN2CCOCC2)CC1` were, in that order, 1.92%, 1.75% and 1.28%.
For `O=C(C=Cc1cn(-c2ccccc2)nc1-c1cccs1)N1CCN(c2ccncc2)CC1`, the results for the inhibition in assay [1], in assay [2] and in assay [3] were 1.81%, 0.46% and -3.76%, respectively.
On the same counts, the results for `COc1cc(-c2cc3cc(Cl)c(Cl)cc3[nH]2)ccc1C(=O)NC1CCN(Cc2ccccc2)CC1` are 4.58%, 2.67% and 3.54%.

These data come from ChEMBL document CHEMBL3433997, “St. Jude Leishmania screening dataset” (2016).
